“And” between values parts separate entries of the source, which are not always exact repeats. Equal entries are not always repeated. Among all 5,500 compounds or so, about 2,000 (36%) were called active. Roughly 18% stayed inconclusive and do not appear here. Rule as the data show it: active = normalized growth mostly below about 0.91 (no sharp cut-off); inconclusive = no clear call, values can overlap the other calls; inactive = mostly above about 0.92. This is one part of the list.
Assay: chemical genetic growth profiling, strain panel (AID 1159580);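 also: tested at 20 µM; growth read once vehicle control cultures reached saturation at 30 °C; 1 = growth at the plate median or of vehicle wells; lower values mean less growth of the strain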
Settings: growth OD

Measured: normalized growth

C#CCN(C)Cc1ccccc1
inactive: S. cerevisiae deletion strains, locus YJR075W, strain HOC1, active compounds read low 0.991 | S. cerevisiae deletion strains, locus YKL009W, strain mrt4, active compounds read low 1.02 | S. cerevisiae deletion strains, locus YKL068W, active compounds read low 1 | S. cerevisiae deletion strains, locus YKL085W, strain MDH1 (second series), active compounds read low 1 | S. cerevisiae deletion strains, locus YKL085W, strain MDH1, active compounds read low 1 | S. cerevisiae deletion strains, locus YKL160W, strain elf1, active compounds read low 1.01 | S. cerevisiae deletion strains, locus YKL190W, strain CNB1, active compounds read low 0.997 | S. cerevisiae deletion strains, locus YKR001C, strain vps1, active compounds read low 1.02 | S. cerevisiae deletion strains, locus YKR026C, strain gcn3, active compounds read low 1.02 | S. cerevisiae deletion strains, locus YKR091W, strain srl3, active compounds read low 1.02 | S. cerevisiae deletion strains, locus YLL001W, strain dnm1, active compounds read low 1.02 | S. cerevisiae deletion strains, locus YLL026W, active compounds read low 1 | S. cerevisiae deletion strains, locus YLL041C, strain sdh2, active compounds read low 0.968 | S. cerevisiae deletion strains, locus YLR027C, strain aat2, active compounds read low 0.991 | S. cerevisiae deletion strains, locus YLR039C, strain RIC1, active compounds read low 1.02 | S. cerevisiae deletion strains, locus YLR058C, strain SHM2, active compounds read low 0.998 | S. cerevisiae deletion strains, locus YLR102C, strain apc9, active compounds read low 1.01 | S. cerevisiae deletion strains, locus YLR113W, strain HOG1, active compounds read low 1 | S. cerevisiae deletion strains, locus YLR221C, strain rsa3, active compounds read low 1.01 | S. cerevisiae deletion strains, locus YLR258W, strain gsy2, active compounds read low 1 | S. cerevisiae deletion strains, locus YLR262C, strain YPT6 (second series), active compounds read low 1.05 | S. cerevisiae deletion strains, locus YLR262C, strain YPT6, active compounds read low 0.997 | S. cerevisiae deletion strains, locus YLR268W, strain sec22, active compounds read low 1.06 | S. cerevisiae deletion strains, locus YLR320W, strain mms22, active compounds read low 0.99 | S. cerevisiae deletion strains, locus YLR330W, strain CHS5, active compounds read low 1 | S. cerevisiae deletion strains, locus YLR342W, strain FKS1 (second series), active compounds read low 1.02 | S. cerevisiae deletion strains, locus YLR342W, strain FKS1, active compounds read low 1.03 | S. cerevisiae deletion strains, locus YLR357W, strain rsc2, active compounds read low 1.05 | S. cerevisiae deletion strains, locus YLR370C, strain arc18, active compounds read low 0.987 | S. cerevisiae deletion strains, locus YLR371W, strain rom2, active compounds read low 1.02 | S. cerevisiae deletion strains, locus YLR384C, strain iki3, active compounds read low 0.996 | S. cerevisiae deletion strains, locus YLR418C, strain cdc73, active compounds read low 1.02 | S. cerevisiae deletion strains, locus YML016C, strain PPZ1, active compounds read low 1 | S. cerevisiae deletion strains, locus YML032C, strain rad52, active compounds read low 1.02 | S. cerevisiae deletion strains, locus YML120C, strain ndi1, active compounds read low 0.999 | S. cerevisiae deletion strains, locus YML124C, strain tub3, active compounds read low 1.01 | S. cerevisiae deletion strains, locus YMR058W, strain fet3, active compounds read low 1.04 | S. cerevisiae deletion strains, locus YMR078C, strain ctf18, active compounds read low 1.02 | S. cerevisiae deletion strains, locus YMR125W, strain sto1, active compounds read low 1.03 | S. cerevisiae deletion strains, locus YMR129W, active compounds read low 0.988 | S. cerevisiae deletion strains, locus YMR205C, strain PFK2, active compounds read low 0.98 | S. cerevisiae deletion strains, locus YMR223W, strain ubp8, active compounds read low 0.98 | S. cerevisiae deletion strains, locus YMR231W, strain pep5, active compounds read low 1.02 | S. cerevisiae deletion strains, locus YMR263W, strain SAP30, active compounds read low 0.995 | S. cerevisiae deletion strains, locus YMR307W, strain GAS1, active compounds read low 0.994 and 0.99 | S. cerevisiae deletion strains, locus YNL067W, strain RPL9B, active compounds read low 0.99 | S. cerevisiae deletion strains, locus YNL071W, strain lat1, active compounds read low 1.02 | S. cerevisiae deletion strains, locus YNL128W, strain TEP1, active compounds read low 1.01 and 0.994 | S. cerevisiae deletion strains, locus YNL153C, strain GIM3, active compounds read low 1.15 | S. cerevisiae deletion strains, locus YNL175C, strain NOP13, active compounds read low 1.01 | S. cerevisiae deletion strains, locus YNL183C, strain NPR1, active compounds read low 0.944 | S. cerevisiae deletion strains, locus YNL197C, strain WHI3, active compounds read low 1.01 | S. cerevisiae deletion strains, locus YNL209W, strain ssb2, active compounds read low 1.02 | S. cerevisiae deletion strains, locus YNL224C, strain SQS1, active compounds read low 1.04 | S. cerevisiae deletion strains, locus YNL233W, strain BNI4, active compounds read low 0.996 | S. cerevisiae deletion strains, locus YNL248C, strain rpa49, active compounds read low 1.03 | S. cerevisiae deletion strains, locus YNL250W, strain rad50, active compounds read low 1.01 | S. cerevisiae deletion strains, locus YNL271C, strain bni1, active compounds read low 1.02 | S. cerevisiae deletion strains, locus YNL298W, strain CLA4, active compounds read low 1.03 | S. cerevisiae deletion strains, locus YNL307C, strain MCK1, active compounds read low 1.03 | S. cerevisiae deletion strains, locus YNL322C, strain KRE1 (second series), active compounds read low 1.03 | S. cerevisiae deletion strains, locus YNR049C, strain mso1, active compounds read low 0.961 | S. cerevisiae deletion strains, locus YNR052C, strain pop2, active compounds read low 1.03 | S. cerevisiae deletion strains, locus YOL006C, strain TOP1, active compounds read low 1 | S. cerevisiae deletion strains, locus YOL012C, strain htz1 0.939 | S. cerevisiae deletion strains, locus YOL147C, strain pex11, active compounds read low 1.02 | S. cerevisiae deletion strains, locus YOR001W, strain rrp6, active compounds read low 1.01 | S. cerevisiae deletion strains, locus YOR061W, strain CKA2, active compounds read low 1 | S. cerevisiae deletion strains, locus YOR069W, strain VPS5, active compounds read low 1 | S. cerevisiae deletion strains, locus YOR070C, strain gyp1, active compounds read low 1.01 | S. cerevisiae deletion strains, locus YOR080W, strain dia2, active compounds read low 1.02 | S. cerevisiae deletion strains, locus YOR083W, strain WHI5 (second series), active compounds read low 1.01 | S. cerevisiae deletion strains, locus YOR083W, strain WHI5, active compounds read low 1 | S. cerevisiae deletion strains, locus YOR106W, strain vam3, active compounds read low 0.996 | S. cerevisiae deletion strains, locus YOR136W, strain idh2, active compounds read low 1.01 | S. cerevisiae deletion strains, locus YOR144C, strain elg1, active compounds read low 1.01 | S. cerevisiae deletion strains, locus YOR184W, strain ser1, active compounds read low 1.01 | S. cerevisiae deletion strains, locus YOR231W, strain MKK1, active compounds read low 0.997 | S. cerevisiae deletion strains, locus YOR265W, strain rbl2, active compounds read low 1.01 | S. cerevisiae deletion strains, locus YOR270C, strain vph1, active compounds read low 1.06 | S. cerevisiae deletion strains, locus YOR290C, strain snf2, active compounds read low 0.999 | S. cerevisiae deletion strains, locus YOR316C, strain cot1, active compounds read low 1.02 | S. cerevisiae deletion strains, locus YPL051W, strain arl3, active compounds read low 1.02 | S. cerevisiae deletion strains, locus YPL078C, strain atp4, active compounds read low 1.05 | S. cerevisiae deletion strains, locus YPL106C, strain sse1, active compounds read low 1.07 | S. cerevisiae deletion strains, locus YPL240C, strain hsp82, active compounds read low 0.979 | S. cerevisiae deletion strains, locus YPL256C, strain CLN2, active compounds read low 0.939 | S. cerevisiae deletion strains, locus YPR119W, strain clb2, active compounds read low 1.02 | S. cerevisiae deletion strains, locus YPR141C, strain kar3, active compounds read low 1 | S. cerevisiae deletion strains, locus YPR163C, strain tif3, active compounds read low 1.02 | S. cerevisiae deletion strains, locus YPR167C, strain met16, active compounds read low 1.02 | S. cerevisiae deletion strains, strain wtn01, active compounds read low 1.02 | S. cerevisiae strains, strain wild type, active compounds read low 0.998

Reference: PubChem BioAssay AID1159580 (chemical genetic matrix, 2015)
